This is a sample that favours compounds with a hit; in the whole collection about 0.65% have one here.
AMA1 RON2 block: AMA1-RON2 (P. falciparum) interaction inhibition; Potency, µM (titrated, usually from 58.2 µM), inactives show at the top dose activity change, negative = inhibition, usual class: inhibitors; AlphaScreen AMA1-biotinylated RON2 peptide binding; AID 720542; 0.2% of 360,000 active; active means well fitted inhibition curve with a large enough effect; inconclusive means small, poorly fitted or top-dose-only effect; inactive means no such curve, though single readings can be large or run the other way;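 further: potency means the concentration at half of the fitted maximal effect; 0% = vehicle wells and -100% = peptide control; nearly all actives have a fitted effect of over 45% in size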
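AMA1 (3D7) with his tag at 25 nM final met compounds first, then biotinylated RON2 peptide at 25 nM; detection used donor plus acceptor beads, 10 µg/mL apiece, read by AlphaScreen after 30 min at room temperature.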
SARS PLP yeast: blocks SARS-CoV papain-like protease in a yeast assay. Potency, µM (titrated, usually from 32.9 µM), inactives show at the highest dose activity, positive = growth rescue, actives largely listed as activators. 0.19% of 330,000 active. S. cerevisiae expressing SARS-CoV PLpro, growth rescue; further: potency means the concentration at half of the fitted maximal effect; 0% is about no effect; nearly all actives have a fitted effect of over 55% in size
NS1 function inh: blocks influenza NS1 protein function; Potency, µM (top dose mostly 46.1 µM), for inactives: top-dose activity, positive = more growth; 0.4% of 270,000 active; AID 2326; further: potency means the concentration at half of the fitted maximal effect; actives are rising curves; nearly all actives have a fitted effect of over 50% in size
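Growth recovery, yeast-based: influenza A NS1 expressed in S. cerevisiae causes slow growth, and suppressors are detected by OD600. The parent strain without NS1 is used as positive control.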
Flu NS1 inh: influenza NS1 function inhibition validation; influenza NS1 function cell assay, 15-point titration; activity change, negative = inhibition, % at 32.9 µM; AID 492980; 1,400 tested, under 10 active; shares compounds with NS1 function inh; further: 0% is about no effect
Flu PR8 replic: influenza NS1 inhibitors: inhibition of influenza A/PR/8/34 replication | shares compounds with NS1 function inh | AID 504647 | MDCK infected influenza A/PR/8/34, virus titer TCID50; stronger effect = lower value | virus titer (log TCID50), log10 TCID50 at 5 µM | 30% of 95 active; call rule not given here
Numbers without * were called inactive; ? = inconclusive; . = not tested or not shown. Unless noted, the call rests on the fitted dose curve.

SMILES	AMA1 RON2 block	SARS PLP yeast	NS1 function inh	Flu NS1 inh	others
Cc1nn(-c2ccccc2)c(C)c1/C=N/NC(=O)c1cc(-c2ccc(Cl)s2)[nH]n1	46.3%	2.0%	8.91µM*	6.1
NC(=S)N/N=C1\CC(c2ccc3c(c2)OCCO3)Oc2ccc(F)cc21 (configuration not stated)	72.0%	-1.8%	0.9%	.
Cc1ccc2c(c1)C1CC(C)(O2)N(c2cccc(C(=O)N3CCN(c4ccccn4)CC3)c2)C(=O)N1 (configuration not stated)	7.4%	5.5%	-38.9%	.
Cc1cc2cc(CNC(=S)Nc3ccc(OC(F)F)cc3)ccc2[nH]1	82.0%	7.1%	?	.
CCN(CC)C(=O)CSc1nc2cc3c(cc2c(=O)n1CCCC(=O)NCc1ccc(OC)cc1)OCO3	5.9%	2.0%	.	.
CCOc1ccc2nc(Cl)c(C3CC(c4ccco4)=NN3S(=O)(=O)c3ccccc3)cc2c1 (configuration not stated)	-22.3%	5.8%	10µM*	-19.5
COc1ccc(-c2csc(Nc3ccc(S(=O)(=O)Nc4cc(OC)nc(OC)n4)cc3)n2)cc1	-10.3%	5.4%	12.6µM*	19.8	Flu PR8 replic=8
CCOC(=O)c1csc(N/N=C2\CCCc3ccccc32)n1	34.2%	-2.7%	8.5%	.
O=C1NC[C@H](CCCCN2C[C@H](Cc3ccccc3)N(CCc3ccc(O)cc3)C(=O)C2=O)N(CCc2ccccc2)C1=O	1.5%	.	.	.
C=CCN(c1ccccc1)S(=O)(=O)c1cccc(C(=O)Nc2cccc(C)n2)c1	-1.2%	-1.7%	.	.
CCOc1cccc(C(=O)Nc2cc(-c3nn4c(C)nnc4s3)ccc2C)c1	-0.7%	4.1%	-33.4%	.
Cc1cc(C)nc(OC(C(=O)O)C(OCCC(C)C)(c2ccccc2)c2ccccc2)n1 (configuration not stated)	-1.4%	-3.4%	2.51µM*	20.2
CCN1C(=O)/C(=c2\o/c(=C3\C=Cc4ccccc4N3CC)c(=O)n2CC)SC1=S	-11.8%	0.5%	-18.5%	.
COc1cc(NS(=O)(=O)c2ccc(Nc3nc(-c4ccccn4)cs3)cc2)nc(OC)n1	88.5%	-0.7%	8.8%	.
CCOc1cc(-c2c(C#N)c(=O)[nH]c3c2c(C)nn3-c2ccc(F)cc2)ccc1O	25.1%	0.8%	7.94µM*	25.7	Flu PR8 replic=4*
Cc1nn(-c2ccccc2)c(C)c1/C=N/NC(=O)c1cc(-c2ccc(Br)s2)[nH]n1	53.0%	3.8%	10.8%	.
O=C(NCCCN1CCOCC1)c1ccc2c(c1)N(Cc1ccc(F)cc1)CCS2	-3.8%	3.2%	-1.9%	.
Cc1nc(Nc2nc(CSc3nc4ccccc4[nH]3)cc(=O)[nH]2)nc2ccccc12	-3.4%	1.7%	14.1µM*	13.2
CC[C@@H]1Cc2[nH]c(=O)[nH]c(=O)c2[C@H](c2ccc(Cl)cc2)O1	1.5%	.	.	.
Cc1ccc(NC(=O)C2CCCN2C(=O)OCc2ccccc2)c(O)c1 (configuration not stated)	-2.3%	-0.1%	9.9%	.
NC(=NCCc1ccccc1)NS(=O)(=O)c1ccc2ccccc2c1	17.0%	2.4%	-7.6%	.
O=C(O)CSc1nnc(-c2ccc(Cl)cc2Cl)n1-c1ccc(Br)cc1	-7.4%	7.6%	?	.
COc1ccc(C[C@@H](NS(=O)(=O)c2ccc(C(=O)O)cc2)C(=O)O)cc1	.	2.2%	.	.
CCOc1ccc(CCNC(=O)C2CCCN(S(=O)(=O)c3c(C)n[nH]c3C)C2)cc1OCC (configuration not stated)	-7.5%	-4.0%	2.51µM*	-27.4
CCOCCc1nnc(NC(=O)C2CCN(C(=O)c3ccco3)CC2)s1	2.2%	1.0%	6.6%	.
SMILES	AMA1 RON2 block	SARS PLP yeast	NS1 function inh	Flu NS1 inh	others
COc1ccc(OC)c(-c2oc3ccccc3c(=O)c2O)c1	4.6%	-0.8%	-8.2%	.
O=C(O)CN1CCN(CC(=O)O)CC(=O)[O][Hg][O]C(=O)C1	.	.	-61.3%	.
O=C(/C=C/c1ccc(Cl)cc1Cl)NC(=S)Nc1ccc(CN2CCOCC2)cc1	20.6%	-4.1%	?	24.7
COc1ccc(C2NC(=O)NC(C)=C2C(=O)OC2CCC(C)CC2)cc1 (configuration not stated)	-9.8%	25.5%	?	5.8
CCOC(=O)C1CCCN(C(=O)Cn2sc3nc(C)cc(C)c3c2=O)C1 (configuration not stated)	11.2%	-14.3%	5.01µM*	?
Cc1cc(OCc2cc(C(=O)NC(C)c3c(C)nn(C)c3C)no2)cc(C)c1Cl (configuration not stated)	-2.3%	-5.5%	-14.6%	.
COc1cccc(Nc2ccccc2C(=O)O)c1	-8.3%	-0.3%	-42.5%	.

Source: PubChem BioAssay
